Compound activity as filed in PubChem.
Sampled rows, rich in hits. Any-hit rate of the full collection: about 6.9%.
SKKanGAS inh = S. pyogenes SKKanGAS growth inhibitors in kanamycin, primary screen, streptokinase expression inhibitor project, SKKanGAS strain, BacTiter-Glo luminescence; 6 h; inhibition, % at 7.5 µM; 300,000 compounds, 1.3% hits;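 active means mean replicate score, as percent of positive control median, at least 50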;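 further: strain carries kanamycin resistance gene driven by streptokinase promoter and grows in 40 µg/ml kanamycin; loss of luminescence reflects streptokinase promoter inhibition or plain growth inhibition; 0% = median of DMSO wells and 100% = positive control at its reference dose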
MPTP inh = mitochondrial permeability transition pore inhibitors, primary screen, biochemical, isolated mouse mitochondria, absorbance. 360,000 compounds, 1.4% hits. Ca2+ swelling absorbance, 30 min. inhibition, % at 10 µM. AID 602449, 2012;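 active means inhibition of 50% or more, scaled per plate between neutral and stimulator controls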;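 further: 0% = DMSO wells given calcium and 100% = 1 mM EGTA wells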
Mdm2-MdmX inh = inhibitors of human Mdm2-MdmX association, primary screen, cell-based, luminescence, split luciferase, SaOS-2, uHTS; 330,000 compounds, 3% hits; inhibition, % at 8 µM; Protein Mdm4 (Homo sapiens) + E3 ubiquitin-protein ligase Mdm2 (Homo sapiens), …; SaOS-2 split-luciferase Mdm2/MdmX complementation;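 active means inhibition of at least 50% at 8 µM in the primary screen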
Beta apoptosis = inhibitors of cytokine-induced beta cell apoptosis, primary screen, luminescence; INS-1E cytokine-induced death, ATP luminescence, 48 h; percent of positive-control rescue, neutral wells zero; protection from apoptosis, % (concentration not given with the values); 300,000 compounds, 0.8% hits;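 active means Every replicate reaches about 75%, or at least half do and their mean reaches it too, limit read from the data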;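 further: 0% = cytokine-treated negative control wells and 100% = positive control rescue; higher means more ATP so stronger rescue from cytokine killing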
GRIN3A LBD mod = binders of NR3A ligand-binding domain, primary screen, biophysical, differential scanning fluorimetry, uHTS | 340,000 compounds, 2.5% hits | Tm shift relative to glycine control, % at 25 µM | NR3A LBD differential scanning fluorimetry, Tm shift; 0% = protein alone, 100% = glycine-bound protein | Glutamate receptor ionotropic, NMDA 3A (GRIN3A) ligand-binding domain;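 active means melting temperature shift of at least 10% of the positive control shift, at one fixed dose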
CSC inhib = cancer stem cell viability inhibitors, primary screen, luminescence | cancer stem cell-like cells viability | inhibition, % at 7.5 µM | 300,000 compounds, 1.1% hits; in the data active means inhibition above about 75%; tested in HMLE shEcad cells
* marks the source's active call; other numbers are inactive results; x = no result given.

SMILES | SKKanGAS inh | MPTP inh | Mdm2-MdmX inh | Beta apoptosis | GRIN3A LBD mod | CSC inhib
COc1ccccc1C(CNC(=O)c1cc(S(=O)(=O)N2CCOCC2)ccc1C)N1CCCC1 (stereo not drawn) | x | -2.5 | -11.7 | -7.1 | 3.1 | -8.1
O=[N+]([O-])c1ccc(/C=[N+](\[O-])CCO)o1 | 83.8* | -1.6 | -10.6 | x | 0.4 | 2.9
CCOc1ccc(C(=O)CCC(=O)N2CCN(c3ccc(O)cc3)CC2)cc1 | x | 1.5 | 6.4 | 9.8 | 3.7 | 80.6*
O=C(NCc1cccnc1)c1cccs1 | -1.5 | -1.6 | -24.2 | -4.3 | -0.3 | x
CCOC(=O)c1[nH]c2ccc(OC)cc2c1NC(=O)c1ccccc1C(=O)O | 12.1 | 0.9 | 5.0 | 3.1 | -2.4 | -18.6
CCN(CC)CCOC(=O)c1ccc(NC(=O)c2ccc(Cl)c(S(=O)(=O)N3CCCCCC3)c2)cc1 | 4.8 | 14.9 | 32.1 | 4.3 | -1.2 | 76.9*
CCOC(=O)c1c(C)c(C(=O)Nc2ccc3c(c2)OCO3)c(C)n1C | 1.2 | -0.3 | 5.6 | 0.7 | -0.5 | x
Cc1cc(C)cc(N=Cc2ccc([N+](=O)[O-])s2)c1 | 5.6 | 2.4 | 12.5 | -1.6 | -20.4 | 5.3
CCOc1ccc(NC(=O)/C=C/c2ccccc2)c([N+](=O)[O-])c1 | -13.4 | 0.8 | -51.1 | 0.6 | 15.5* | 8.7
COC/C=C/C1=CC2=CC(=O)C(C)(O)C(=O)C2=CO1 (stereo not drawn) | -2.9 | x | 18.3 | -5.7 | x | -0.2
CS(=O)(=O)c1ccc2nc(NC(=O)c3cccc(NS(=O)(=O)c4ccc(F)c(F)c4)c3)sc2c1 | 37.5 | 44.5 | -1.6 | -6.8 | 26.1* | 65.8
COc1ccc(/C=N/NC(=O)c2ccc(COc3cccc4cccnc34)cc2)cc1O | 13.4 | -1.3 | -1.3 | -2.9 | 3.7 | 1.5
Cc1ccc(C(=O)CCC(=O)N2CCN(c3ccccc3O)CC2)cc1 | 0.6 | 0.4 | 8.7 | -1.7 | 19.5* | 12.5
Cc1cccc(NC(=O)CN(C)S(=O)(=O)c2ccc3c(c2)n(C)c(=O)c(=O)n3C)c1C | 2.1 | -0.8 | -15.0 | -1.1 | 13.4* | -5.6
CCC(=O)NN1CCN(c2ccncc2S(=O)(=O)N2CCCCC2)CC1 | 0.1 | -1.5 | 17.5 | 1.7 | 1.7 | -4.0
NS(=O)(=O)c1ccc(NC(=S)Nc2ccc(OCc3ccccc3)cc2)cc1 | -0.7 | 2.1 | -54.8 | -1.4 | 12.3* | 2.9
COc1ccc(NC(=O)c2ccc(NCCCN3CCOCC3)c([N+](=O)[O-])c2)cc1 | 1.7 | -2.5 | 4.7 | -3.9 | 14.0* | -3.0
C/C(=N\NC(=O)c1c[nH]c2ccccc12)c1ccccn1 | 16.7 | 0.3 | 39.2 | 17.0 | -11.9 | 20.5
CC1(C(=O)NS(=O)(=O)C2CC2)CCN(C(=O)c2ccccc2F)C1 (stereo not drawn) | x | 0.2 | x | x | x | x
CCOc1ccccc1NC(=O)[C@@H](NC(=O)c1ccccc1F)C(C)C | -1.9 | 1.0 | 4.7 | -6.4 | 0.6 | -0.2
CC(C)(C)c1cc(N2CCOCC2)n2ncc(-c3ccc(Cl)cc3)c2n1 | 3.0 | 0.2 | 28.5 | 1.6 | -2.4 | 13.5
C=CCn1c(=NC(=O)c2ccc(S(=O)(=O)N3CCc4ccccc4C3)cc2)sc2cc(S(N)(=O)=O)ccc21 | 14.6 | -3.5 | 14.1 | 25.7 | 18.7* | x
O=C(N/C(=C/c1cccc([N+](=O)[O-])c1)C(=O)N1CCCCCC1)c1cccs1 | 6.2 | -1.0 | -16.1 | -3.6 | 14.9* | -13.2
CC(=O)Nc1ccc2ccccc2c1 | 7.7 | -0.6 | 5.6 | 0.3 | -0.1 | -8.4
COC(=O)C(CC(=O)c1ccc(Cl)cc1)c1ccc(C)cc1 (stereo not drawn) | 2.1 | -0.5 | -3.6 | -6.1 | 15.0* | x
N#CCC(=O)Nc1ccc(C(=O)NNC(=S)NC2CCCCC2)cc1 | x | -0.9 | 33.9 | -1.2 | 29.2* | -21.2
